Results as given in PubChem BioAssay (Tox21).
Where “and” joins values, the source holds several entries; their conditions need not be identical. Identical values can stand only once. Inconclusive results are not listed. Some structures have more than one record in an assay (separate samples or runs), and their calls can disagree. Calls of active or inactive are those of the source. Unless noted, calls follow the shape of the dose curve; as a rule, active = well fitted curve in the direction sought with a large enough effect in the repeat runs; inconclusive = weak or mixed curves; inactive = no such curve, though single readings can be large; an effect the other way counts as inactive or inconclusive.

Experiments:
[1] = qHTS assay for small molecules that induce genotoxicity in human embryonic kidney cells expressing luciferase-tagged ATAD5 (AID 651632); also: nearly all actives have a fitted effect of over 15% in size; also: potency is read from the fitted curve at half-maximal effect
Method in brief: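 Cells were seeded at 2,000 per well, dosed with compound, and incubated 16 hr at 37C in 5% CO2. Luciferase activity was then quantified after a 30 min room-temperature incubation with Amplite.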

[2] = qHTS assay for small molecule agonists of the p53 signaling pathway - cell viability (AID 651633; calls by dose curve; also: nearly all actives have a fitted effect of over 30% in size; also: potency is read from the fitted curve at half-maximal effect;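 as to activity change, negative = cytotoxicity: p53RE-bla HCT reporter cells with a stable beta-lactamase p53 reporter; series mostly up to about 83 µM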)
Method in brief: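 p53RE-bla cells, seeded at 4,000 per well and rested 5 h at 37 C/5% CO2, received compounds in DMSO for 16 h at 37 C. CellTiter-Glo was then added, and luminescence was read after 30 min at room temperature to gauge cytotoxicity.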

[3] = qHTS assay for small molecule disruptors of the mitochondrial membrane potential - cell viability (AID 720634; calls by dose curve; also: nearly all actives have a fitted effect of over 20% in size; also: potency is read from the fitted curve at half-maximal effect;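 as to activity change, negative = cytotoxicity: human HepG2 liver cancer cells; series mostly up to about 83 µM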)
Method in brief: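 Cytotoxicity was measured by ATP quantitation in HepG2 wells that had first been treated with compound for 1 hr and stained with m-MPI dye; CellTiter-Glo incubation was 30 min at room temperature.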

[4] = qHTS assay to test for compound auto fluorescence at 590 nm (red) in HepG2 cells (AID 720674)
Method in brief: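 Compound auto-fluorescence is scored relative to Rose Bengal sodium, measured at 540/590 nm in live HepG2 cultures after 1 hr compound contact (37 C, 5% CO2).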

[5] = qHTS assay to test for compound auto fluorescence at 535 nm (green) in HepG2 cells (AID 720675)
[6] = qHTS assay to test for compound auto fluorescence at 460 nm (blue) in HEK293 cells (AID 720678); also: potency is read from the fitted curve at half-maximal effect
Method in brief: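 Blue read-out at excitation 405 nm and emission 460 nm follows overnight compound exposure of HEK293 cells at 37C in 5% CO2. Activity is given as auto fluorescence equivalency to triamterene.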

[7] = qHTS assay to test for compound auto fluorescence at 590 nm (red) in HEK293 cells (AID 720679)
Method in brief: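 Red channel, Ex/Em 540/590nm; signal expressed as equivalency to Rose Bengal sodium. HEK293, 2,000 cells/well, 10% dialyzed FBS; 23 nL compound pinned after 4-5 hr attachment; overnight 37C/5% CO2 before reading.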

[8] = qHTS assay for small molecules that induce genotoxicity in human embryonic kidney cells expressing luciferase-tagged ATAD5 - cell viability (AID 651634; calls by dose curve; also: nearly all actives have a fitted effect of over 25% in size; also: potency is read from the fitted curve at half-maximal effect)
Method in brief: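 Cells (HEK293T, luciferase-tagged ATAD5) are seeded at 2,000 per well, dosed with compound or DMSO vehicle, and incubated 15.5 hr at 37C and 5% CO2. CellTiter-Fluor is added for 30 min before fluorescence is measured.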

[9] = qHTS assay for small molecule disruptors of the mitochondrial membrane potential (AID 720635); also: potency is read from the fitted curve at half-maximal effect
Method in brief: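 HepG2 cells (2,000/well) attached overnight at 37C, then took compound for 1 hr at 37C, 5% CO2. Mito-MPS dye was added for 30 min; fluorescence was read at 490/535 nm (monomers) and 540/590 nm (aggregates).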
% is scaled to controls: 0 for no effect and ±100 for the full control effect; tags tell the direction and shape of the fitted curve or compound fluorescence and quenching.

CN1CCc2cc(Cl)c(O)cc2[C@H]2c3ccccc3CC[C@@H]21
inactive: Potency [1] | Potency [2] | Potency [3] | outcome [4] | Potency [5] | Potency [6] | outcome [7]

CC1(C)C(C=C(Cl)Cl)C1C(=O)OC(C#N)c1ccc(F)c(Oc2ccccc2)c1 (stereo not given)
active: Potency [9] 54.5 µM
inactive: Potency [1] | Potency [8] | outcome [4] | Potency [5] | Potency [6] | outcome [7]

Oc1cc(Cl)c(Cl)c(Cl)c1Cl
inactive: Potency [1] | Potency [8] | outcome [4] | Potency [5] | Potency [6] | outcome [7]

CC(C)=CC1C(C(=O)OC(C#N)c2cccc(Oc3ccccc3)c2)C1(C)C (stereo not given)
inactive: Potency [1] | Potency [8] | Potency [3] | outcome [4] | Potency [5] | Potency [6] | outcome [7]

CCC(OC(C)=O)C(CC(C)NC)(c1ccccc1)c1ccccc1 (stereo not given)
inactive: Potency [1] | Potency [8] | Potency [3] | outcome [4] | Potency [5] | Potency [6] | outcome [7]
active: Potency [9] 49 µM

O=C(Nc1ccc(F)cc1F)c1cccnc1Oc1cccc(C(F)(F)F)c1
active: Potency [9] 23.8 µM
inactive: Potency [1] | Potency [8] | Potency [3] | outcome [4] | Potency [5] | Potency [6] | outcome [7]

CCN1CCC2(CC1)COc1cc3c(cc12)N(C(=O)c1ccc(-c2ccc(-c4nnc(C)o4)cc2C)cc1)CC3
inactive: Potency [1] | outcome [4] | Potency [5] | Potency [6] | outcome [7]
active: Potency [8] 56.4 µM | Potency [9] 7.96 µM

CC(=O)[O][Sn]([c]1ccccc1)([c]1ccccc1)[c]1ccccc1
inactive: Potency [1] | Potency [5] | Potency [6] | outcome [7]
active: Potency [8] 0.122 µM | Potency [3] 15.4 µM | Potency [9] 0.077 µM

ClCBr
inactive: Potency [1] | Potency [8] | Potency [3] | Potency [9] | outcome [4] | Potency [5] | Potency [6] | outcome [7]

CSC(=O)c1c(C(F)F)nc(C(F)(F)F)c(C(=O)SC)c1CC(C)C
inactive: Potency [1] | Potency [2] | outcome [4] | Potency [5] | Potency [6] | outcome [7]

CCc1cccc(C)c1N(C(=O)CCl)[C@@H](C)COC
inactive: Potency [1] | Potency [8] | outcome [4] | Potency [5] | Potency [6] | outcome [7]

CO/N=C(/C1=NOCCO1)c1ccccc1Oc1ncnc(Oc2ccccc2Cl)c1F
active: Potency [9] 54.4 µM
inactive: Potency [1] | Potency [8] | outcome [4] | Potency [5] | Potency [6] | outcome [7]

CC(C)N(C(=O)CCl)c1ccccc1
inactive: Potency [1] | Potency [3] | Potency [9] | Potency [5] | Potency [6] | outcome [7]
inactive and 30.6 µM (active): Potency [2]

COc1ccc(Cc2nccc3cc(OC)c(OC)cc23)cc1OC
inactive: Potency [1] | Potency [2] | Potency [3] | fluorescence, relative to Rose Bengal [4] 0.593% [at 18.6 µM] | fluorescence, % of fluorescein control [5] 0.0156% [at 18.6 µM] | fluorescence, % of triamterene [6] -0.311% [at 18.6 µM] | fluorescence, % of fluorescent control [7] -0.0717% [at 18.6 µM]

C[C@]12C/C(=C/O)C(=O)C[C@@H]1CC[C@@H]1[C@@H]2CC[C@@]2(C)[C@H]1CC[C@]2(C)O
active: Potency [2] 49 µM
inactive: Potency [1] | Potency [3] | outcome [4] | Potency [5] | Potency [6] | outcome [7]

CN(C)CCc1c[nH]c2ccccc12
inactive: Potency [1] | Potency [8] | Potency [3] | Potency [9] | Potency [5] | Potency [6] | outcome [7]

O=c1c2ccccc2c(=O)c2c1cc(Cl)c1[nH]c3c([nH]c12)c(Cl)cc1c(=O)c2ccccc2c(=O)c13
inactive: Potency [1] | Potency [8] | Potency [3] | outcome [4] | Potency [5] | Potency [6] | outcome [7]

CN(C)C(=S)SSC(=S)N(C)C
active: Potency [1] 19.1 µM | Potency [8] 6.68 µM and 26.9 µM | Potency [9] 335 nM and 30.2 µM and 54.5 nM
inactive: Potency [3] | outcome [4] | Potency [5] | Potency [6] | outcome [7]

CCNc1nc(NC(C)C(C)C)nc(SC)n1 (stereo not given)
inactive: Potency [1] | Potency [8] | Potency [3] | outcome [4] | Potency [5] | Potency [6] | outcome [7]
active: Potency [9] 7.7 µM

N#Cc1c2ccccc2cc2ccccc12
active: Potency [9] 1.72 µM | Potency [6] 1.26 µM [fluorescent]
inactive: Potency [8] | outcome [4] | Potency [5] | outcome [7]

CNN
inactive: Potency [2] | Potency [8] | Potency [3] | Potency [9] | outcome [4] | Potency [5] | Potency [6] | outcome [7]

CCOP(=S)(OCC)SC(CCl)N1C(=O)c2ccccc2C1=O (stereo not given)
inactive: Potency [1] | Potency [8] | outcome [4] | Potency [5] | Potency [6] | outcome [7]

CC(=O)[O-].CC(=O)[O-].CC(=O)[O-].[Sb+3]
inactive: activity change, negative = cytotoxicity [2] 11.3% [at 8.08 µM] | fluorescence, % of fluorescein control [5] -0.114% [at 3.72 µM] | fluorescence, % of triamterene [6] -0.0361% [at 3.72 µM] | fluorescence, % of fluorescent control [7] 0.24% [at 3.72 µM]

N#CSCc1ccccc1
inactive: Potency [3] | outcome [4] | Potency [5] | Potency [6] | outcome [7]

[Cl-].[Cl-].[Sn+2]
inactive: Potency [8] | outcome [4] | Potency [5] | Potency [6] | outcome [7]

C1=CCC=C1
inactive: Potency [2] | Potency [8] | Potency [3] | outcome [4] | Potency [5] | outcome [7]

CC(=O)[O-].CC(=O)[O-].O.O.[Zn+2]
inactive: Potency [2] | Potency [8] | Potency [5] | Potency [6] | outcome [7]
